Seed-corrected z-score data for 85 sequences are collected here from PubChem BioAssay AID1159506 (National Center for Advancing Translational Sciences (NCATS), 2015).

Whole data set: some 59,000 sequences, median the read-out near -0.00055, cut for the lowest 2% near -2. Many of the other results were omitted from the sample, so the lowest values are more common in it than they were.

A short description of the assay: Identification of proteins required for the processing of the EWS-FLI1 nascent transcript.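 Also: robust z of luciferase light less the median z of siRNAs with the same seed.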 As to conditions: TC32 Ewing sarcoma NR0B1-luc vs CMV-luc (EWS-FLI1 target promoter against control promoter), 48 h; screened at 20 nM (by protocol). The gist of the method:
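TC32 Ewing sarcoma cells carrying NR0B1-promoter or CMV-promoter luciferase reporters were reverse-transfected with single siRNAs at 20 nM, three per gene genome-wide. Luminescence was read after 48 h and normalized to non-targeting controls.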
The sequence UAAGGUAAUGAUUACCACC against RBKS showed a seed-corrected z-score of -0.288. In turn, ACAUCACAAAGUAUUAAUC against LOC643855 showed a seed-corrected z-score of 0.14. For UUAGCAUCCACGAUACCAC against CFAP47, the seed-corrected z-score is 0.706.

UCAUUGUUGAUUUGGUCUC against 3-Sep had a seed-corrected z-score of 1.43. In the case of AUUUGGACCAGUAUGCUUC against HNRNPH1, the seed-corrected z-score is -2.98. Take UAUUUGUCCAGGUAUGGUG against ERRFI1: the seed-corrected z-score amounted to -0.215. In turn, UGUCAUAUGGGCUUGCUCC against CEP250 gave a seed-corrected z-score of -0.255. On to UCAAUCAUCCGUGAGUUGC against WBSCR22, for which the seed-corrected z-score is 0.315. In turn, UUCUCAUCGAGCCUGAAGU against FAM187B registered a seed-corrected z-score of 1.36. The value for UUAAUGAUAAACACGUCUU against LMX1A was -0.388; that for UUUAAGAUAGGCGACACUG against LMOD3 was 0.0486; that for UGUAGUAUCUGAGUCAACC against CENPE was -2.96. Regarding UCCUGGAUACCUAACACCC against USP26, the seed-corrected z-score was determined as 0.09.

On to UCAAUGCCUCUGAUUGUUG against SPATA31D5P, for which the seed-corrected z-score was -1.51. AAAGCGACACCUGUCAGUC against IKBKAP had a seed-corrected z-score of -0.0431.

Take UGGAUAAUCAGGAUGGUCC against AKR1C4: the seed-corrected z-score is -0.343. For UUCAGCAUUACUCUCUGCG against RPL17P39, the seed-corrected z-score was -2.51. The sequence UUUCGAUUUAAAAGAGCCC against RALGPS1 showed a seed-corrected z-score of 1.28. The sequence AGAAUUCUGAGGGCGGAGC against UCN2 yielded a seed-corrected z-score of -0.561. AAUGAUGAAUCCACCUUCG against ARMC10P1 had a seed-corrected z-score of -0.435. The value for UUGAAGACCACGUACAUGG against SLC35D3 was -0.373; that for ACACUGACAAAUGUUAGGC against VWDE was -2.22. The value for UUUUGGGCCUCUGAACUCC against LCE1B was 0.31. Sequence UCACUUGAUAACAAUCUCC against ZCWPW2 displayed a seed-corrected z-score of -0.645. The result for AAGCUGAUAAUAGGCUUUC against DNAJA3 reads -0.565. As for UCUGGUGGUGGUCUGAGUC against ZFP64, the seed-corrected z-score was -3.19. Consider AAAGAUACAUCUGCCUUCC against CMPK1, for which the seed-corrected z-score is -0.0168. UACUGUUCCACUAGCUUCG against SF3A1 registered a seed-corrected z-score of -1.91.

Turning to AACCAUACUACAGUCAAUC against TIMM17A, the seed-corrected z-score was 0.0529. Regarding UUCUUUGCCCGCUUGAGCU against CCDC86, the seed-corrected z-score was -0.859. The result for UUGGUAGAGAGGUAAAAUG against KRTAP4-4 reads 1.06. The result for AGCUGCUAAACUUUCAUCC against JAKMIP2 reads -2.59. In turn, AUACUGGUUAGAAUCAGAC against EVI5 gave a seed-corrected z-score of -0.0438.

The sequence UUAGGUCUCUGAAGUUUUC against NUTM2A-AS1 showed a seed-corrected z-score of -0.188. Sequence UAUUGAUCUGCCGAGGAGC against CYFIP1 registered a seed-corrected z-score of -0.5. Sequence UUGUAGACGAGCUGGAUGC against ADAMTSL5 came in with a seed-corrected z-score of -0.759. In turn, UCUGCUGAUAGCAAUGGGC against ZNF512B returned a seed-corrected z-score of -2.13.

With AAUGUAAGGCCUUAAAUCG against MRPS27, the seed-corrected z-score turned out to be 0.696.

Sequence AUAUCUUCGAAAGUAAAUC against RPF2P1 returned a seed-corrected z-score of 1.14. The sequence AUUCAUUCUUAUUAAGUGC against GPX5 showed a seed-corrected z-score of -0.0754.

As to UAAGUUCUUAGAGUUUUGG against TP53TG3, the seed-corrected z-score is 0.271. AACACUUACGCAGUUCUUG against MTCP1 showed a seed-corrected z-score of 0.193. As for UUCCAUGUAAAACAAUUUC against PDE4D, the seed-corrected z-score is 0.777. Consider AUAUCAUUUACUGACAUAG against DNAJB4, for which the seed-corrected z-score was -0.41.

For the sequence UUGGCGUUCAUAAGCCGCC against PTRH1, the seed-corrected z-score was 0.961. The sequence UAAGAAAAUAGGGAGGCCG against H1F0 yielded a seed-corrected z-score of 0.96. With AUGCUUAUAGUUGUUCUUC against POU1F1, the seed-corrected z-score was -2.19. Consider UUAUUGUCAAGUUCUGAUG against EFCAB14, for which the seed-corrected z-score was 0.0178. As for UCCGUUUUUGAGAAACUUG against PNLDC1, the seed-corrected z-score is -0.423. Turning to AAGUGGUCAAAAUCCGCUC against LOC728613, the seed-corrected z-score was -1.66.

With UUUGGAAUCCUUUACUUGG against GLE1, the seed-corrected z-score is 0.251. Take UUGACUACGAUGAGCUUGC against ETV3L: the seed-corrected z-score is 1.16. The result for UAUAUCAUCAAGCGUAACC against TCF20 reads -1.21. The sequence AGAUUUAUAAUAAUCCCAC against C11orf72 registered a seed-corrected z-score of 0.747. In turn, AAGUCGAUCCAUAACAAUC against AK9 yielded a seed-corrected z-score of 0.17. UUAGCAUUCCUGGAAUCCG against EIF5B came in with a seed-corrected z-score of -2.11. AAUCUGCUUCUUUAAGUCG against RBBP6 returned a seed-corrected z-score of -2.31. The result for UUCUUUUCCAGGUACGUGA against CCDC105 reads -0.394; that for AUAGGCAAGAGUGACAAGC against CNGB3, 0.169.

AUAUGGUCCUUCUUAUUGC against HSD52: the seed-corrected z-score was 0.199. Turning to UGAGAUUUCUAUGUAACAC against SS18L2, the seed-corrected z-score is 0.356.

Sequence UUUUGGACCGCUGCACCUG against CBY3 had a seed-corrected z-score of 0.744. On to UGCUGCUUCCCUAAGAUCC against ATG4A, for which the seed-corrected z-score turned out to be 0.243. In turn, UGAGGUACAGUGAACAAGG against TMEM110 had a seed-corrected z-score of -0.57. AAAUCGUUCAAUUACAUCC against ADAM17 showed a seed-corrected z-score of 0.501. In turn, AGCUUGAGAAUUUACUUGG against HIST1H2BL gave a seed-corrected z-score of -2.21. For the sequence UUCCUUUUGCGUCUGGAUC against ZC2HC1C, the seed-corrected z-score came out at -1.55. As for UGAGUUCCAGGUCUUAUGC against DEFB110, the seed-corrected z-score is -0.42. Consider AUCGGUAAGAUCCUAAUGG against VPS13A, for which the seed-corrected z-score amounted to 0.281. The value for AGCUGGAUCAUUUCUACAG against PKDCC was -2.45; that for UAGGUGAAGAUCUUGUUUC against COMMD10 was -0.785; that for UUCUCAUCAAGCUGUCUCC against SH3RF2 was 0.136. On to AAUCUAUAACUCUUUGACC against MKKS, for which the seed-corrected z-score was determined as -0.508. The sequence UCAUAUGGAACUCUAAAGC against PIK3CG returned a seed-corrected z-score of 0.358.

For the sequence UAACCUCUGGGUCACAUGC against ACIN1, the seed-corrected z-score worked out at 0.0177. In the case of UAUUGAAGGACUCCUGAUC against RAB1A, the seed-corrected z-score is 0.0899. AACCUGUCAAUUAUCACUG against EBF1 showed a seed-corrected z-score of 0.337. Regarding UAUAGUAAAGCCCAGACGG against CNTNAP3, the seed-corrected z-score is -2.74.

Turning to UCAGAGACCAGCUGUUUCU against IGSF23, the seed-corrected z-score came out at -0.0662. UGUAUACAAAGAGACAAUC against TAS2R5 gave a seed-corrected z-score of 0.728. On to AAAGUCUCCAGUACGAUGU against MROH3P, for which the seed-corrected z-score is 1.9. The sequence UAGUUGUCCAACAUUGGUU against ZNF99 gave a seed-corrected z-score of -3.24.

As for UAUCUAAAGAGACCCUGUC against YPEL1, the seed-corrected z-score worked out at 1.06. On to UACUGACUCCUUGUAUGCC against CSTF2T, for which the seed-corrected z-score is 0.0375. The value for UUUUUCCAUACUUCAAGCC against QRICH1 was -0.708.
